# High-throughput results (PubChem BioAssay)
# Hits are enriched below; roughly 8.1% of the tested compounds scored in any of these assays.
# PINK1 modulator: PINK1 expression modulation | PINK1 immunofluorescence, high-content cytometry, 24 h | Potency, µM (series often up to 76.6 µM), actives largely listed as activators | 0.2% of 410,000 active | AID 624263; active = well fitted activation curve with a large enough effect; inconclusive = small, poorly fitted or top-dose-only effect; cell line not stated here; note: nearly all actives have a fitted effect of over 65% in size
#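 Decision-based qHTS: stable cells, 24 h exposure to five compound concentrations, CCCP as control. Fixed cells stained for PINK1 plus nuclear, mitochondrial and cell markers, cytometer read.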
# ClpP mod: qHTS Assay for Activators of ClpP | 1.9% of 340,000 active | purified B. subtilis ClpP, FRET peptide cleavage, 20 min | ATP-dependent Clp protease proteolytic subunit (Bacillus subtilis (strain 168)), P80244 | Potency, µM (titrated, usually from 57.5 µM); active = well fitted falling curve with a large enough effect; inconclusive = small, poorly fitted or top-dose-only effect; inactive = no such curve, though single readings can be large or run the other way; note: the source files actives as falling curves though it sought activators and does not explain the sign; nearly all actives have a fitted effect of over 65% in size
#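 Purified B. subtilis ClpP, 10 microg/mL final in Tris/HCl pH8 with KCl, BSA, glycerol and Tween-20, cleaved an Abz/nitrotyrosine-quenched decapeptide. Fluorescence (ex 320, em 430) was read at 0 and 20 min at room temperature. Delta was normalized to 5.8 microM ADEP and DMSO/no-enzyme controls.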
# VP16 counter: inhibits Gal4-VP16 luciferase reporter, ROR gamma counter-screen. Drosophila S2 Gal4-VP16 UAS-luciferase, luminescence, 20 h. Potency, µM (series often up to 53.6 µM), usual class: inhibitors. 3.5% of 310,000 active;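 note: Gal4-VP16 expression switched on by copper sulfate through the metallothionein promoter; nearly all actives have a fitted effect of over 50% in size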
# Epigenetic derep: epigenetic control regulation, reporter derepression. murine LDR cells, GFP reporter derepression, 30 h. Potency, µM (doses to about 53.9 µM), most hits filed as activators. 0.2% of 280,000 active. AID 1865; note: nearly all actives have a fitted effect of over 60% in size
#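 In this reporter-derepression format, murine cells bearing a silenced integrated CMV-GFP locus incubate with test compound (30 h, 37 C), then are washed and imaged; fluorescent objects of 20–120 um count as induced cells.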
# RORg inh: blocks mouse ROR gamma transcriptional activity; Drosophila S2 Gal4-RORgamma UAS-luciferase reporter, 20 h; Potency, µM (top dose mostly 53.6 µM), hits mostly inhibitors; 5.4% of 310,000 active; AID 2551; note: nearly all actives have a fitted effect of over 60% in size
# Target sequence (P51450 whole entry, looked up, the tested form may be a part): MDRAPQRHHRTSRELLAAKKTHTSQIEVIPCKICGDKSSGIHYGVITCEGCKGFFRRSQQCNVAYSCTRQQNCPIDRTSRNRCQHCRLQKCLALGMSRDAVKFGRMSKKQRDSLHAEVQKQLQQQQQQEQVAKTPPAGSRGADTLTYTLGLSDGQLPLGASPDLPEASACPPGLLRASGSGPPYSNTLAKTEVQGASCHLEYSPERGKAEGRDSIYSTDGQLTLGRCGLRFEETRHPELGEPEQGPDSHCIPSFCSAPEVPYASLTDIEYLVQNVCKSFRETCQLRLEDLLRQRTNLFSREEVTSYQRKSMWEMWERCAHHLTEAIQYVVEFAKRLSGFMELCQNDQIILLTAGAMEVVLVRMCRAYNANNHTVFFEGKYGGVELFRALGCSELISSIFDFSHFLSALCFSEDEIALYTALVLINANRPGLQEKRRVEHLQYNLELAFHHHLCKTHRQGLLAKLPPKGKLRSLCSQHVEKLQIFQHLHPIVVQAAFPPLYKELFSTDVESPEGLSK
#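 ROR gamma transcriptional activity was tracked as Gal4-UAS luciferase output in stably transfected Drosophila Schneider cells, with compound added 1 hr before 700 uM copper sulfate induction and a 20 hr ambient-temperature incubation.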
# Sfp PPTase inh: inhibitors of Bacillus subtilis Sfp phosphopantetheinyl transferase | Q9F4F7 | Biochemical Sfp PPTase activity, qHTS | Potency, µM, most hits filed as inhibitors | 3.5% of 310,000 active;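 note: the enzyme is Sfp with the accession as filed and its product quenches rhodamine fluorescence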
#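 After 15 min at room temperature with compound, 15 nM Sfp received 5 uM rhodamine-CoA plus 12.5 uM BHQ-2-ybbR (50 mM Hepes pH 7.6, 10 mM MgCl2). Rate came from the fluorescence difference over 30 min, ex 525/em 598 nm.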
# Numbers stand for hits; - = inactive; ? = inconclusive; . = no result shown; [ ] = another dose, or the depositor's remark. Unless noted, calls come from the whole dose curve; as a rule, active = well fitted curve in the direction sought with a large enough effect; inconclusive = small, poorly fitted or top-dose-only effect, or another doubt; inactive = no such curve, though single readings can be large; an effect the other way counts as inactive or inconclusive.
SMILES,PINK1 modulator,ClpP mod,VP16 counter,Epigenetic derep,RORg inh,Sfp PPTase inh
CC(=O)Nc1ccc(SCC(=O)c2ccc(Br)s2)cc1,-,.,-,.,?,50.1µM
CCOC(=O)N1CCN(C(=O)c2ccc3c(c2)N(Cc2ccc(F)cc2)CCS3)CC1,-,-,-,.,-,-
O=C(O)c1ccc(NC(=S)N2CCCCC2)cc1,-,.,-,-,-,-
CCC(=O)Nc1nc2ccccc2n1CCN1CCOCC1,-,-,?,-,14µM,-
Cc1nn(C)c(C)c1S(=O)(=O)N(CC(=O)NCCc1ccccc1)c1ccc(C(C)C)cc1,-,-,.,-,.,.
O=C(c1cccc(F)c1)N1CCC2(CC1)CN(c1ccc(-c3ccccc3)cc1)C2,-,.,16µM,.,-,-
CC(C)c1[nH]c(=O)c(C#N)c2c1COC(C)(C)C2,-,31.6µM,-,-,-,-
CCN(CC)CCn1c(=S)[nH]c2cc(Cl)ccc2c1=O,?,-,?,-,12.6µM,-
Fc1ccc(Nc2nc(N/N=C/c3ccco3)nc(N3CCCCC3)n2)cc1,-,-,5µM,-,2.8µM,-
CNC(=O)/C=C/c1cc(C(=O)c2ccc(Cl)cc2Cl)cn1C,-,-,-,.,-,-
Cc1cc2n(n1)SC(Nc1ccccc1)N2 (stereo not drawn),-,-,4.47µM,-,3.16µM,-
CCCn1c(=O)c(C(=O)NCCc2ccccc2)c(O)c2ccccc21,-,.,?,.,-,-
COc1ccc(NC(=S)N2CCN(c3ncccn3)CC2)c(OC)c1,-,-,-,-,-,50µM
O=C(Nc1nnc(-c2ccc(Cl)cc2)o1)C1=COCCO1,-,-,1.8µM,-,2.5µM,-
CC(=O)c1ccccc1-c1ccc2c(c1)CC(CNC(=O)Cc1c[nH]c3ccccc13)O2 (stereo not drawn),-,.,.,.,.,.
O.O.[Mn].[Mn].[Mn].[OH-].[OH-],.,.,.,.,.,-
Cc1cccc(/C=N\NC(=O)c2ccc(Cl)cc2)c1O,-,.,12.6µM,-,6.31µM,-
COc1ccccc1-n1c(-c2cc(-c3ccc(F)cc3)n[nH]2)n[nH]c1=S,-,.,-,-,7.9µM,10µM
CC1(C)Cc2c(cnn2-c2ccc(F)cc2)C(NC(=O)c2ccco2)C1 (stereo not drawn),-,-,-,.,-,-
Cc1cc(N/N=C/c2ccncc2)nc2ccccc12,-,-,-,-,?,-
CCOc1ccc2c(c1)C(C)=CC(C)(C)N2S(=O)(=O)c1ccc(C)cc1,-,.,?,-,4µM,-
COC(=O)[C@H]1[C@H]2C[C@@H]3c4[nH]c5cc(OC)ccc5c4CCN3C[C@H]2C[C@@H](OC(=O)c2cc(OC)c(OC)c(OC)c2)[C@@H]1OC,-,-,-,22µM,-,-
Cc1ccc(C(=O)NC(=S)Nc2ccc(CN3CCOCC3)cc2)cc1,-,-,?,.,14µM,-
COc1ccc(C2=NC(C)(C)N(CC(=O)Nc3ccc(F)c(F)c3)C2=O)cc1,-,-,.,-,.,.
Cc1cccc(-n2ccnc2SCC(=O)O)c1C,-,10µM,-,-,-,-
SMILES,PINK1 modulator,ClpP mod,VP16 counter,Epigenetic derep,RORg inh,Sfp PPTase inh
NS(=O)(=O)c1cccc(NC(=O)Cn2cnc3ccccc3c2=O)c1,11µM,-,-,-,-,-
CCOc1cc(/C=C\[N+](=O)[O-])ccc1OCC(=O)N1CCOCC1,-,.,5.6µM,-,4.5µM,40µM
COc1ccc(C(=O)Nc2ccc3oc(-c4cccnc4)nc3c2)cc1,-,-,.,-,.,.
N/C(=N\OC(=O)c1cccc(Br)c1)c1ccccn1,-,-,18µM,.,10µM,-
CCc1nc2ccc(C(=O)O)cc2nc1CC,-,-,?,-,0.708µM,-
COc1ccc(-c2nc3ccccc3o2)cc1NC(=O)COc1ccc(C)cc1,-,-,.,.,.,.
CCc1ccc(NC(=O)C(=O)NCCc2sc3nc(-c4ccc(OC)cc4)nn3c2C)cc1,-,-,.,-,.,.
